Our source for the potency estimated from few doses values is article PMC11062922 (Nature Chemical Biology, 2023).

SMILES strings stand for the structures. Like-named read-outs stand apart in the source and are kept apart here.

The test system of one assay is ADCK3. Also noted: species or system human, MV4-11 + K-562 + COLO205 + SK-N-BE2 + OVCAR-8. Particulars: read-out: apparent Kd, compound concentrations: 100 nM and 1000 nM (sheet 'Samples'), n = 1.
The subject of the next assay is AKT1. Details: species or system human, MV4-11 + K-562 + COLO205 + SK-N-BE2 + OVCAR-8. The following applies: read-out: apparent Kd; compound concentrations: 100 nM and 1000 nM (sheet 'Samples'), CATDS: 7.0300825665370006E-2; n = 1.
Another assay has as its system AKT2. Also noted: species or system human, MV4-11 + K-562 + COLO205 + SK-N-BE2 + OVCAR-8. Particulars: read-out: apparent Kd, compound concentrations: 100 nM and 1000 nM (sheet 'Samples'), n = 1.
For the next assay, the system named is AKT3. Details: species or system human, MV4-11 + K-562 + COLO205 + SK-N-BE2 + OVCAR-8. Particulars: read-out: apparent Kd, compound concentrations: 100 nM and 1000 nM (sheet 'Samples'), n = 1.
The subject of a further assay is CAMK4. Details: species or system human, MV4-11 + K-562 + COLO205 + SK-N-BE2 + OVCAR-8. Particulars: read-out: apparent Kd; compound concentrations: 100 nM and 1000 nM (sheet 'Samples'), CATDS: 6.2704005161184906E-2; n = 1.
The test system of another assay is CSNK1A1. Also noted: species or system human, MV4-11 + K-562 + COLO205 + SK-N-BE2 + OVCAR-8. The following applies: read-out: apparent Kd; compound concentrations: 100 nM and 1000 nM (sheet 'Samples'), CATDS: 6.8994714696940407E-2; n = 1.
In a further assay the test system is MAP2K1. Also noted: species or system human, MV4-11 + K-562 + COLO205 + SK-N-BE2 + OVCAR-8. Particulars: read-out: apparent Kd; compound concentrations: 100 nM and 1000 nM (sheet 'Samples'), CATDS: 7.1306793514003305E-2; n = 1.
Another assay deals with MAP2K2. Details: species or system human, MV4-11 + K-562 + COLO205 + SK-N-BE2 + OVCAR-8. The following applies: read-out: apparent Kd; compound concentrations: 100 nM and 1000 nM (sheet 'Samples'), CATDS: 7.3872380173305399E-2; n = 1.
In a further assay the test system is MAPK9. Also noted: species or system human, MV4-11 + K-562 + COLO205 + SK-N-BE2 + OVCAR-8. Particulars: read-out: apparent Kd; compound concentrations: 100 nM and 1000 nM (sheet 'Samples'), CATDS: 6.4176537599483302E-2; n = 1.
The next assay deals with NQO1. Details: species or system human, MV4-11 + K-562 + COLO205 + SK-N-BE2 + OVCAR-8. The following applies: read-out: apparent Kd; compound concentrations: 100 nM and 1000 nM (sheet 'Samples'), CATDS: 8.1829364824624801E-2; n = 1.
A further assay has as its system PIM2. Details: species or system human, MV4-11 + K-562 + COLO205 + SK-N-BE2 + OVCAR-8. The following applies: read-out: apparent Kd; compound concentrations: 100 nM and 1000 nM (sheet 'Samples'), CATDS: 7.6487231298609404E-2; n = 1.
Another assay concerns PYGL. Details: species or system human, MV4-11 + K-562 + COLO205 + SK-N-BE2 + OVCAR-8. Particulars: read-out: apparent Kd; compound concentrations: 100 nM and 1000 nM (sheet 'Samples'), CATDS: 6.9677029727435405E-2; n = 1.
A further assay concerns RIOK2. Details: species or system human, MV4-11 + K-562 + COLO205 + SK-N-BE2 + OVCAR-8. Particulars: read-out: apparent Kd; compound concentrations: 100 nM and 1000 nM (sheet 'Samples'), CATDS: 6.63813283152343E-2; n = 1.
The next assay has as its system SMC4. Also noted: species or system human, MV4-11 + K-562 + COLO205 + SK-N-BE2 + OVCAR-8. The following applies: read-out: apparent Kd; compound concentrations: 100 nM and 1000 nM (sheet 'Samples'), CATDS: 6.4174106680799994E-2; n = 1.
In the next assay the test system is PIK3CB. Also noted: species or system human, MV4-11 + K-562 + COLO205 + SK-N-BE2 + OVCAR-8. The following applies: read-out: apparent Kd; compound concentrations: 100 nM and 1000 nM (sheet 'Samples'), CATDS: 0.78583542489200198; n = 1.
For the next assay, the system named is ADCK1. Details: species or system human, MV4-11 + K-562 + COLO205 + SK-N-BE2 + OVCAR-8. Particulars: read-out: apparent Kd; compound concentrations: 100 nM and 1000 nM (sheet 'Samples'), CATDS: 0.14562784613858401; n = 1.
Another assay deals with LIMK1. Also noted: species or system human, MV4-11 + K-562 + COLO205 + SK-N-BE2 + OVCAR-8. The following applies: read-out: apparent Kd; compound concentrations: 100 nM and 1000 nM (sheet 'Samples'), CATDS: 0.152053831473141; n = 1.
Another assay relates to NEK1. Also noted: species or system human, MV4-11 + K-562 + COLO205 + SK-N-BE2 + OVCAR-8. Particulars: read-out: apparent Kd; compound concentrations: 100 nM and 1000 nM (sheet 'Samples'), CATDS: 0.19071251042520401; n = 1.
Another assay has as its system NEK3. Also noted: species or system human, MV4-11 + K-562 + COLO205 + SK-N-BE2 + OVCAR-8. Particulars: read-out: apparent Kd; compound concentrations: 100 nM and 1000 nM (sheet 'Samples'), CATDS: 0.104444124059675; n = 1.
The next assay concerns PIK3CG. Details: species or system human, MV4-11 + K-562 + COLO205 + SK-N-BE2 + OVCAR-8. Particulars: read-out: apparent Kd; compound concentrations: 100 nM and 1000 nM (sheet 'Samples'), CATDS: 0.203728906999049; n = 1.
The target in a further assay is Q6ZSR9 (human, UniProt Q6ZSR9). Also noted: species or system MV4-11 + K-562 + COLO205 + SK-N-BE2 + OVCAR-8. Particulars: read-out: apparent Kd; compound concentrations: 100 nM and 1000 nM (sheet 'Samples'), CATDS: 0.122629729389454; n = 1.
A further assay concerns ULK3. Also noted: species or system human, MV4-11 + K-562 + COLO205 + SK-N-BE2 + OVCAR-8. Particulars: read-out: apparent Kd; compound concentrations: 100 nM and 1000 nM (sheet 'Samples'), CATDS: 0.13028538158994399; n = 1.
The subject of the next assay is ADRBK1. Also noted: species or system human, MV4-11 + K-562 + COLO205 + SK-N-BE2 + OVCAR-8. The following applies: read-out: apparent Kd; compound concentrations: 100 nM and 1000 nM (sheet 'Samples'), CATDS: 0.28294798490762901; n = 1.

Sequence of Q6ZSR9 (Q6ZSR9 whole entry, looked up): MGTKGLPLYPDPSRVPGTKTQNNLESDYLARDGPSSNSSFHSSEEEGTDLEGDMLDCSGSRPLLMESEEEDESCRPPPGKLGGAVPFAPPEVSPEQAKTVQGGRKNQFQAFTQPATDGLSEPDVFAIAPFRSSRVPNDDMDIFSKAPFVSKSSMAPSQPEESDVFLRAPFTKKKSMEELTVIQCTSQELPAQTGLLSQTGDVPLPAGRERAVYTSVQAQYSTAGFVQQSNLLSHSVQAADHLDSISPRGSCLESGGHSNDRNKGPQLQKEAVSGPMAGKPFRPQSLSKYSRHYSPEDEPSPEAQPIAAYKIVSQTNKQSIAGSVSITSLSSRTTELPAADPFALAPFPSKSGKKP

For `O=C(NC1CCN(c2ccnc(Nc3ccc(F)cc3)n2)C1)c1cc2ccccc2s1` (stereo not shown) [GSK1379716A], the potency estimated from few doses with ADCK3 (CATDS: 8.9568558281788502E-2) was 1.14 µM; with AKT1 it was 1.78 µM; in the assay on AKT2 (CATDS: 7.1049746121653101E-2), 1.74 µM; with AKT3 (CATDS: 7.9002074728764499E-2) it was 1.42 µM; in the assay on CAMK4 it was 2.28 µM; in the assay on CSNK1A1, 1.85 µM. For the same compound, the potency estimated from few doses is 1.73 µM with MAP2K1; 1.61 µM in the assay on MAP2K2; 2.16 µM in the assay with MAPK9; 1.33 µM in the assay on NQO1; 1.5 µM with PIM2; 1.81 µM in the assay on PYGL. Also, the potency estimated from few doses is 2.01 µM in the assay on RIOK2 and 2.16 µM with SMC4.

Consider `FC(F)(F)c1ccc(/C=C/c2cncnc2Nc2ccc3[nH]c(Cc4ccccc4)nc3c2)cc1` [GW709199X], for which the potency estimated from few doses in the assay on ADCK3 (CATDS: 1) is 0.456 µM.

For the compound `Cc1c(Cn2ccn3c(=O)nc(N4CCOCC4)cc23)cccc1C(F)(F)F` [GSK2336394A], the potency estimated from few doses in the assay with ADCK3 (CATDS: 0.28209603435573799) is 0.575 µM; with AKT3 (CATDS: 0.239087060290751), 1.03 µM; in the assay on PIK3CB, 0.0542 µM.

With `COc1cc(Nc2nccc(N3CCC(NS(=O)(=O)c4ccc(NC(C)=O)cc4)CC3)n2)cc(OC)c1OC` [GSK1379825A], the potency estimated from few doses with ADCK1 was 1 µM; in the assay with LIMK1 it was 0.921 µM; with NEK1, 0.61 µM; in the assay with NEK3, 2.36 µM; in the assay with PIK3CG, 0.547 µM; with Q6ZSR9, 1.49 µM. Besides, the potency estimated from few doses in the assay on ULK3 is 1.28 µM.

As for `O=C1NC(=O)C(c2c[nH]c3ccccc23)=C1c1ccccc1` [RO0316849-000], the potency estimated from few doses in the assay with ADCK3 (CATDS: 0.47545697813848398) is 0.812 µM; in the assay on ADRBK1, 2.27 µM; in the assay on AKT2 (CATDS: 0.297394073145339), 2.01 µM.
